Compound activity as filed in PubChem BioAssay.
Rows were chosen to be rich in hits. Some 2.5% of all compounds tested hit in one or more screens of this group.
RAD52 inh: RAD52 (human) annealing inhibition; P43351; recombinant RAD52 DNA annealing, FRET fluorescence; inhibition, % at 18.7 µM; 360,000 compounds, 0.46% hits; AID 651710;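 active = every replicate showing at least 50% inhibition; inconclusive = mean inhibition at least 50% but not in every replicate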
Target sequence (P43351 whole entry, looked up): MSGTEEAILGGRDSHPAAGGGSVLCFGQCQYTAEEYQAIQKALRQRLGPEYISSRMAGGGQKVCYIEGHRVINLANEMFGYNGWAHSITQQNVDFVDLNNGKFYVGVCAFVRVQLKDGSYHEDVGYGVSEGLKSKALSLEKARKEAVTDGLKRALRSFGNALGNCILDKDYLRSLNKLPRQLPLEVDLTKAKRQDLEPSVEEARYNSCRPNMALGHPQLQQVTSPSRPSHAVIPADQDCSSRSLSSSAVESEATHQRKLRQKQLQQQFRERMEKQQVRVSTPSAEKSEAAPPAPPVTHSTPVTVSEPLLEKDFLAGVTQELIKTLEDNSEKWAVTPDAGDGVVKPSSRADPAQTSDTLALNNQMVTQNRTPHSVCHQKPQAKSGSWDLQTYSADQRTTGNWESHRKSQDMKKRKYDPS
AF4-AF9 inh: MLL-AF4/AF9 protein interaction inhibition; P42568; AlphaScreen, biotin-AF4 peptide binding to FLAG-AF9; 350,000 compounds, 0.47% hits; AID 651704; inhibition, % at 10 µM;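 active = every replicate reaching a set inhibition limit, whatever the replicate mean, cut at about 25% in these data; inconclusive = mean inhibition reaches that limit but some replicates miss it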;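 note: 0% = plate neutral control median and 100% = total signal loss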
NSD2 HMT inh: NSD2 (human) methyltransferase inhibition; NSD2 peptide methylation, AlphaScreen, 120 min; inhibition, % at 12.5 µM; 310,000 compounds, 0.54% hits; AID 743445; in the data active = inhibition above about 50%
Casp6 inh: blocks human caspase-6 cleavage activity; P55212; purified caspase-6, Z-VEID-R110 cleavage fluorescence; inhibition, % at 12.5 µM; 350,000 compounds, 0.53% hits;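 active = mean inhibition across replicates at least about 35%, with every replicate also reaching that limit, limit read from the data; inconclusive = only one of the two criteria met; inactive = neither criterion met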;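 note: 0% = median of neutral control wells and 100% = no fluorescence left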
Target sequence (P55212 24-179 limits assumed): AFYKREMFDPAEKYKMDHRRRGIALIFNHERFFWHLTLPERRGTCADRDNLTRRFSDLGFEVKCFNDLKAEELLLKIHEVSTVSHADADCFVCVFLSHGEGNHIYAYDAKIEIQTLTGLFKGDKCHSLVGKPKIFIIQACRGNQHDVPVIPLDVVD
Target sequence (P55212 194-293 limits assumed): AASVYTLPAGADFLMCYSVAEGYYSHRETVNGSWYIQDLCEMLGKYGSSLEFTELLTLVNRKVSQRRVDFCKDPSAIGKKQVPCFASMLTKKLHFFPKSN
rRNA inh HTS: inhibitors of bacterial rRNA selective over humanized ribosomes. E. coli WT GFP vs humanized-ribosome RFP mutants, fluorescence, 24 h; stronger effect = lower value; DMSO median 0, no signal -100. 350,000 compounds, 1.6% hits. GFP signal change (wild-type ribosome), % (test concentration not listed). AID 720706;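 active = significant combined selectivity score with lowered wild-type GFP, culture density cut under 30%, mutant RFP and density less affected; inactive = any of these conditions unmet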
HepG2 cytotox: kills or reduces viability of HepG2 cells; shares compounds with rRNA inh HTS; ATP luminescence, 72 h; activity change, negative = cytotoxicity, unspecified at 26 µM; 30 tested, under 10 active;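 active = compounds whose fitted half-maximal signal-loss concentration is at most twice their highest valid dose; inconclusive = flat curve with 30 to 70% signal loss, or poor fit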
AID977621: wild-type E. coli growth inhibition versus H69 humanized strain – H69 mutant RFP, wild-type GFP, cherry-pick, dose response; shares compounds with rRNA inh HTS; fluorescence, 24 h; activity change, negative = inhibition at 50 µM; 1,900 tested, under 10 active; AID 977621;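 active = Wild-type ribosome reporter drop at least double the humanized mutant ribosome reporter drop, growth loss under a set limit; inconclusive = no clear call, values can overlap the other calls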;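 note: wild-type GFP and H69 mutant RFP strains grown together 50/50 in each well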
AID977628: growth of wild-type and h24-humanized E. coli strains – h24 mutant RFP vs wild-type GFP, cherry-pick, dose response. shares compounds with rRNA inh HTS. E. coli WT GFP strain growth, fluorescence, 24 h. activity change, negative = inhibition at 50 µM. 1,900 tested, under 10 active;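 active = compound lowering the normal-ribosome reporter at least twice as much as the humanized-ribosome reporter, growth loss under a set limit; inconclusive = no clear call, values can overlap the other calls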;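 note: wild-type GFP and h24 humanized RFP strains co-cultured 1 to 1 per well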
An asterisk follows results filed as active; ! = repeats disagree.

Results for COCCN1C(=O)CSCC1(C)C(=O)Nc1c(C)cccc1C (centres undefined) ?
RAD52 inh: -5.0; AF4-AF9 inh: 1.1; Casp6 inh: 7.3; rRNA inh HTS: 13.8

What do the screens show for `C[C@H]1CCCCO[C@@H](CN(C)S(=O)(=O)c2ccccc2)[C@@H](C)CN([C@@H](C)CO)C(=O)c2cc(NC(=O)NC3CCCCC3)ccc2O1`?
AF4-AF9 inh: -2.1; Casp6 inh: 0.3; rRNA inh HTS: -1.7

Results for COc1cc2c(cc1[N+](=O)[O-])-c1ccc([N+](=O)[O-])cc1C2 ?
RAD52 inh: -74.5; AF4-AF9 inh: 9.8; NSD2 HMT inh: 0.1; Casp6 inh: -0.5; rRNA inh HTS: -22.7*; HepG2 cytotox: -23.1; AID977628: inconclusive

How did CSc1ccccc1OCc1cc(C(=O)N(C)Cc2nonc2C)no1 do in these assays?
RAD52 inh: -3.5; AF4-AF9 inh: -2.7; NSD2 HMT inh: -0.9; Casp6 inh: -0.3; rRNA inh HTS: -30.0*; AID977621: -13.8; AID977628: -12.1

How did C[C@@H]1CCCCO[C@H](CN(C)C(=O)CCCN(C)C)[C@@H](C)CN([C@H](C)CO)C(=O)c2cc(NC(=O)Nc3cccc4ccccc34)ccc2O1 do in these assays?
RAD52 inh: 9.0; AF4-AF9 inh: -1.3; Casp6 inh: -1.0; rRNA inh HTS: -1.3; AID977621: inconclusive; AID977628: 8.15

Results for O=S(=O)(Nc1ccccc1N1CCOCC1)c1cccs1 ?
RAD52 inh: -13.0; AF4-AF9 inh: -1.0; NSD2 HMT inh: -2.5; Casp6 inh: 0.1; rRNA inh HTS: 4.1

How did COc1cc(OC)cc(C(=O)Nc2ccc(C(=O)Nc3ccccc3OC)cc2)c1 do in these assays?
RAD52 inh: -24.9; AF4-AF9 inh: -0.3; NSD2 HMT inh: -1.0; Casp6 inh: -2.5; rRNA inh HTS: -21.6*; AID977621: 0.969; AID977628: inconclusive

Results for COc1ccc(C(=O)C[n+]2ccc3c(c2)nc(-c2cc(OC)c(OC)cc2OC)n3C)cc1 ?
RAD52 inh: -3.9; AF4-AF9 inh: -1.6; Casp6 inh: 1.0; rRNA inh HTS: -27.9*; AID977621: inconclusive; AID977628: -9.97

How did Nc1cc(N2CCCC2)c(Cl)cc1[N+](=O)[O-] do in these assays?
RAD52 inh: 9.3; AF4-AF9 inh: 2.4; NSD2 HMT inh: 5.3; Casp6 inh: 0.3; rRNA inh HTS: -40.6

Results for CN(C)C(=O)c1ccc(-c2ccc([C@@H]3[C@@H](CO)N4CCCCN(CC5CC5)C[C@@H]34)cc2)cc1 ?
RAD52 inh: -5.3; AF4-AF9 inh: -4.3; Casp6 inh: -1.8; rRNA inh HTS: 8.4

What do the screens show for `CCN(C(=O)COC(=O)CCc1ccccc1)c1ccccc1`?
RAD52 inh: -13.2; AF4-AF9 inh: -0.9; NSD2 HMT inh: -0.1; Casp6 inh: -2.7; rRNA inh HTS: -33.7*; AID977628: -7.65

How did COC(=O)c1cc2c(c3c4cc(F)ccc4n(S(=O)(=O)c4ccccc4)c13)C(=O)N(Cc1ccco1)C2 do in these assays?
RAD52 inh: -41.7; AF4-AF9 inh: 0.8; Casp6 inh: -1.6; rRNA inh HTS: -17.9*; AID977621: -2.13; AID977628: inconclusive

What do the screens show for `O=C(NCC[C@H]1CC[C@H](NC(=O)c2ccccc2F)[C@H](CO)O1)c1cnccn1`?
RAD52 inh: -8.9; AF4-AF9 inh: -0.9; Casp6 inh: -0.2; rRNA inh HTS: 2.4

Results for CC(=O)c1sc(=S)n(Cc2ccccc2)c1C ?
RAD52 inh: -16.1; AF4-AF9 inh: -18.5; NSD2 HMT inh: 1.8; Casp6 inh: -2.2; rRNA inh HTS: -11.7

Results for C=CCN(c1ccccc1)S(=O)(=O)c1ccc(Cl)c(C(=O)OCC(=O)NCCCN2CCCC2=O)c1 ?
RAD52 inh: -12.2; AF4-AF9 inh: -0.3; NSD2 HMT inh: -0.1; Casp6 inh: -0.8; rRNA inh HTS: -22.9*; AID977621: 1.08

How did COC(=O)CNC(=O)COC(=O)c1ccc(Cl)nc1 do in these assays?
RAD52 inh: 1.8; AF4-AF9 inh: -14.5; NSD2 HMT inh: -1.0; Casp6 inh: -2.2; rRNA inh HTS: -18.6*; AID977621: -8.46; AID977628: -5.93

Results for COc1ccc(S(=O)(=O)N(C)C[C@H]2Oc3cc(C4=CCCC4)ccc3S(=O)(=O)N([C@@H](C)CO)C[C@H]2C)cc1 ?
RAD52 inh: 4.8; AF4-AF9 inh: -1.5; Casp6 inh: 1.6; rRNA inh HTS: 0.0

How did COC(=O)c1cc2c(c3c4cc(OC)ccc4n(C(=O)c4ccccc4)c13)C(=O)N(Cc1ccco1)C2 do in these assays?
RAD52 inh: -31.2; AF4-AF9 inh: -1.0; Casp6 inh: -2.0; rRNA inh HTS: -14.2*; AID977621: 0.152; AID977628: -7.38

What do the screens show for `CCc1nnc(NC(=O)c2nn(-c3ccccc3)nc2C)s1`?
RAD52 inh: -7.6; AF4-AF9 inh: -3.3; NSD2 HMT inh: -1.7; Casp6 inh: 2.6; rRNA inh HTS: -9.1

How did CC(C)N1CC2(CC(c3ccccc3C(F)(F)F)=NO2)CN1C(=O)c1ccco1 (centres undefined) do in these assays?
RAD52 inh: -11.6; AF4-AF9 inh: 2.4; Casp6 inh: -0.4; rRNA inh HTS: -20.5*; AID977628: inconclusive

How did Nc1ncncc1-c1ccc2ccccc2c1 do in these assays?
RAD52 inh: -3.2; AF4-AF9 inh: -4.7; NSD2 HMT inh: 2.4; Casp6 inh: -1.1; rRNA inh HTS: -31.5*; AID977621: -14.4; AID977628: inconclusive

How did CC(C)(C)OC(=O)N1CCC[C@H]1c1nnc(SCc2ccccc2)o1 do in these assays?
RAD52 inh: -12.6; AF4-AF9 inh: -3.1; NSD2 HMT inh: -1.4; Casp6 inh: -1.0; rRNA inh HTS: -21.6

Results for CCCn1c(=S)[nH]c2sc3c(c2c1=O)CCCC3 ?
RAD52 inh: -3.0; AF4-AF9 inh: -7.7; NSD2 HMT inh: 2.2; Casp6 inh: -0.2; rRNA inh HTS: -1.1

Results for O=C(COC(=O)c1ccc([N+](=O)[O-])o1)Nc1ccc2c(c1)OCO2 ?
RAD52 inh: -13.5; AF4-AF9 inh: 3.3; NSD2 HMT inh: 0.9; Casp6 inh: 4.5; rRNA inh HTS: -3.2
